For 20 compounds, outcome results are on record in PubChem BioAssay (EPA / NIEHS).

Each structure is given as a SMILES string. Results filed as inconclusive are left out. Active and inactive are the calls of the source. Rule for the calls, unless noted: active = hit-call score of the fitted dose curve at least 0.9, where 1 is the maximum; inactive = score below 0.9.

Assay [1] is described as follows: CCTE_Harrill_HTTr_Viability_MCF7: CCTE's 6-hour Cell Viability Assessment for the High-Throughput Transcriptomics (HTTr) Platform, in MCF-7 cells cultured in DMEM + 10% fetal bovine serum, Harrill Lab (AID 2284010). The gist of the method: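 Eight-point concentration series, six-hour exposure. Propidium iodide exclusion imaged to assess membrane integrity as a cytotoxicity readout; bidirectional fitting was done with DMSO as negative control and activity baseline.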

Assay [2] is described as follows: CCTE_Harrill_HTTr_Apoptosis_MCF7: CCTE's 6-hour Apoptosis Assessment for the High-Throughput Transcriptomics (HTTr) Platform, in MCF-7 cells cultured in DMEM + 10% fetal bovine serum, Harrill Lab (AID 2284011). The gist of the method: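 MCF-7 cells in DMEM + 10% fetal bovine serum were exposed to chemicals for 6 hours over an eight-point dilution series. Caspase-3/7 activation was imaged by high content imaging with CellEvent Caspase 3/7 Green; bidirectional fitting used DMSO as baseline.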

Assay [3] can be described thus: CCTE_Harrill_HTTr_CellCount_MCF7: CCTE's Cell Proliferation Assessment for the High-Throughput Transcriptomics (HTTr) Platform, Harrill Lab (AID 2284012; active = hit-call score of the fitted dose curve at least 0.9, where 1 is the maximum;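 note: intended direction is loss of nuclei count meaning fewer cells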). In short, it runs like this: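 For this full-screen endpoint, MCF-7 cultures received eight compound dilutions for six hours. Well nuclei counts from Hoechst imaging were analyzed relative to DMSO.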

`c1ccc2sc(SN(C3CCCCC3)C3CCCCC3)nc2c1`: the result in assay [1] and in assay [2] was inactive.

Take `O=C(O)CCCCCCCC(=O)O`: the result in assay [1] and in assay [2] was inactive.

Regarding `COC(=O)C1=C(C)NC(C)=C(C(=O)OCCN(C)Cc2ccccc2)C1c1cccc([N+](=O)[O-])c1` (centres undefined), the outcome in assay [1] and in assay [2] was inactive.

Take `CC1CCC(C(C)(C)O)CC1` (centres undefined): the result in assay [1] and in assay [2] was inactive.

`CCCCN`: the result in assay [1] and in assay [2] was inactive.

As to `OCCN1CCNCC1`, the outcome in assay [1] and in assay [2] was inactive.

Consider `CCCCCCCCCCCCCC(=O)O`, for which the outcome in assay [1], in assay [2] and in assay [3] was inactive.

Turning to `CNC[C@H](O)c1cccc(O)c1`, the result in assay [1] and in assay [2] was inactive.

In the case of `CC1=CCC(O)(C(C)C)CC1` (centres undefined), the outcome in assay [1], in assay [2] and in assay [3] was inactive.

With `O=[N+]([O-])c1cc(C(F)(F)F)ccc1Cl`, the result in assay [1], in assay [2] and in assay [3] was inactive.

For `OCCOCCOCCOCCO`, the outcome in assay [1], in assay [2] and in assay [3] was inactive.

As for `CC(=O)O[C@]1(C(C)=O)CC[C@H]2[C@@H]3C[C@H](C)C4=CC(=O)CC[C@]4(C)[C@H]3CC[C@@]21C`, the outcome in assay [1] and in assay [2] was inactive.

`COc1cc2ncnc(Nc3cccc(Cl)c3)c2cc1OC`: the outcome in assay [1], in assay [2] and in assay [3] was inactive.

Turning to `Cc1cccc(C)c1C`, the outcome in assay [1] and in assay [2] was inactive.

For the compound `CC(CN1c2ccccc2Sc2ccccc21)N(C)C` (centres undefined), the result in assay [1] and in assay [2] was inactive.

On to `Clc1ccc2c(c1)C(N1CCNCC1)=Nc1ccccc1O2`, for which the outcome in assay [1], in assay [2] and in assay [3] was inactive.

With `O=C(O)c1ccc([N+](=O)[O-])cc1`, the result in assay [1] was inactive.

With `CC(CCO)CCc1ccccc1` (centres undefined), the outcome in assay [1] and in assay [2] was inactive.

Regarding `CC1(C)[C@@H]2CC[C@@]1(C)[C@H](O)C2`, the outcome in assay [1] was inactive.

Regarding `CC(=O)OCC=Cc1ccccc1`, the result in assay [1] and in assay [2] was inactive.
